Compounds with a hit are over-represented: about 12% of the library has one in this group of screens.
JMJD2A Tudor: JMJD2A Tudor domain (human) inhibition; O75164; 390,000 tested, 4.4% active; AlphaScreen JMJD2A-Tudor / H3K4me3 peptide binding; Potency, µM (top dose mostly 114 µM), hits mostly inhibitors; note: nearly all actives have a fitted effect of over 50% in size
BAZ2B inh: blocks human BAZ2B | AlphaScreen BAZ2B-H3K14Ac peptide displacement | Q9UIF8 | AID 504333 | 360,000 tested, 4.4% active | Potency, µM (top dose mostly 114 µM), most hits filed as inhibitors; note: nearly all actives have a fitted effect of over 60% in size
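BAZ2B (50 nM) with biotin-H3(5-23)K14Ac peptide (50 nM) in PBS pH 7.4, 0.01% Tween-20, preformed 30 min, then compound 30 min at room temperature; top concentration 110uM. AlphaScreen streptavidin donor/nickel chelate acceptor beads (10 ug/mL final), 20 min dark, signal read.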
G9a block: G9a (human) methyltransferase inhibition; G9a H3K9 monomethylation, AlphaScreen, 2 h; Potency, µM (top dose mostly 102 µM), most hits filed as inhibitors; 350,000 tested, 8.8% active; note: nearly all actives have a fitted effect of over 75% in size
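G9a (20 nM) was preincubated 15 min with compound, then reacted 2 h at room temperature with 500 nM biotin-H3K9 peptide and 20 µM SAM. Monomethyl-H3K9 detected by AlphaScreen using anti-H3K9me1 antibody.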
Sfp inh: blocks B. subtilis Sfp PPTase activity; Q9F4F7; Biochemical Sfp PPTase activity, qHTS; 310,000 tested, 3.5% active; Potency, µM, usual class: inhibitors; AID 1490;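 note: the enzyme is Sfp with the accession as filed and its product quenches rhodamine fluorescence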
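Step 1, compound plus 15 nM Sfp-PPTase, 15 min, room temperature. Step 2, add rhodamine-CoA (5 uM) and BHQ-2-YbbR (12.5 uM). Step 3, read 525/598 nm fluorescence at 0 and 30 min.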
HP1b chromo inh: HP1-beta chromodomain-methylated histone interaction inhibition; P83916; AlphaScreen HP1-beta / biotin-H3K9me3 peptide binding; Potency, µM (series often up to 114 µM), usual class: inhibitors; 390,000 tested, 0.56% active; AID 540317; note: nearly all actives have a fitted effect of over 70% in size
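AlphaScreen: HP1-beta (50 nM) preformed 30 min with biotin-H3(1-18)K9me3 peptide (50 nM) in PBS pH 7.4, 0.01% Tween-20. Compound added for 30 min at RT, then streptavidin donor/nickel chelate acceptor beads (10 ug/mL) for 30 min.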
PLK1 PBD block: PLK1 (human) polo-box domain binding inhibition; P53350; Plk1 PBD binding of FITC phosphopeptide, fluorescence polarization; Potency, µM, usual class: inhibitors; 360,000 tested, 2.8% active; AID 720504; note: series mostly up to about 57 µM; nearly all actives have a fitted effect of over 65% in size
Each line names hits and unclear results; the compound was inactive in the other large screens; ! = not confirmed by another sample. Calls come from the whole dose curve; as a rule, active = well fitted curve in the direction sought with a large enough effect; inconclusive = small, poorly fitted or top-dose-only effect, or another doubt; inactive = no such curve, though single readings can be large; an effect the other way counts as inactive or inconclusive.

CCn1cc(C(=O)NCCC(=O)NC(C)C)c(=O)c2cc3c(cc21)OCO3	none
CCCn1c(SCC(=O)NC2CCCCC2C)n[nH]c1=O (centres undefined)	G9a block inconclusive
Oc1ccccc1/C=N/NC(=S)NC1CC2C=CC1C2 (centres undefined)	JMJD2A Tudor 45µM, BAZ2B inh 28µM, G9a block inconclusive
CC(Sc1nnc(NC2CC2)s1)C(=O)Nc1ccc(N2CCOCC2)cc1 (centres undefined)	G9a block 44.7µM (no result: Sfp inh)
O=C(CNC(=O)c1ccc(S(=O)(=O)N2CCCCC2)cc1)N/N=C/c1ccco1	none
COc1ccccc1NC(=O)C1=C(C)Nc2ncnn2C1c1ccc[nH]1 (centres undefined)	JMJD2A Tudor 56µM, BAZ2B inh inconclusive (no result: Sfp inh, PLK1 PBD block)
Cc1cc(C)c2[nH]c(C(=O)Nc3ccc4c(c3)OCO4)cc2c1	JMJD2A Tudor 56.2µM, BAZ2B inh 50.1µM, G9a block 17.8µM
O=C1NC(=S)S/C1=C\c1coc2ccccc2c1=O	JMJD2A Tudor inconclusive, BAZ2B inh inconclusive, G9a block 50µM, PLK1 PBD block inconclusive
CCn1c(SCC(N)=O)nc2sc3c(c2c1=O)CCCC3	G9a block 45µM
COc1ccc(NC(=O)CN(C)C(=O)c2cccc(Oc3ccccc3)c2)cc1	G9a block inconclusive (no result: Sfp inh)
O=C(Nc1ccc(O)c2c(=O)cc(-c3ccccc3Cl)oc12)c1ccc(Cl)c(Cl)c1	Sfp inh 79.4µM!
CCOC(=O)c1ccccc1NC(=O)Cn1ccn2nc(-c3ccc(OCC)cc3)cc2c1=O	none (no result: Sfp inh, PLK1 PBD block)
CCN(CC)c1ccc(NC(=O)CSc2n[nH]c(-c3ccco3)n2)cc1	JMJD2A Tudor inconclusive, BAZ2B inh 39.8µM, G9a block 4.47µM (no result: Sfp inh)
CCn1nc(C(=O)OCC(=O)c2ccc(F)cc2)c2ccccc2c1=O	none
CCS(=O)(=O)N1CCC(c2nc3ccccc3[nH]2)CC1	none
CCOC(=O)c1cc(-c2ccccc2)n(CCC(=O)NC2CCCCC2)c1C	G9a block inconclusive (no result: Sfp inh, PLK1 PBD block)
O=C(O)c1ccc(N/N=C/c2cc3cc4c(cc3nc2Cl)OCCO4)cc1	BAZ2B inh 79µM, G9a block inconclusive
CC1(C)CC2CC(C)(CN2C(=O)COC(=O)c2cccc([N+](=O)[O-])c2)C1 (centres undefined)	none (no result: BAZ2B inh, G9a block, Sfp inh)
CC(=O)c1ccc2c(c1)N(CCCN1CCN(CCO)CC1)c1ccccc1S2	G9a block inconclusive (no result: JMJD2A Tudor, BAZ2B inh, HP1b chromo inh, PLK1 PBD block)
O=C(CSc1nc(NS(=O)(=O)c2ccccc2)cc(=O)[nH]1)Nc1ccc(Cl)cc1	BAZ2B inh 79.4µM, G9a block 70.8µM
COc1ccccc1C1C(C#N)=C(N)N(N(C)C)C2=C1C(=O)CC(C)(C)C2 (centres undefined)	none
O=C(Nc1cc([N+](=O)[O-])ccc1O)c1cccc([N+](=O)[O-])c1	none
CCCOc1cccc(C2C(C(=O)c3ccc(C)o3)=C(O)C(=O)N2CCN2CCOCC2)c1 (centres undefined)	G9a block 44.7µM
CCC(Cc1ccccc1)NC(=O)CN(C)S(=O)(=O)c1ccc2c(c1)c(=O)n(C)c(=O)n2C (centres undefined)	G9a block 45µM
Cc1c(C(=O)N(C)C)sc2c1c(=O)n(-c1ccccc1C(F)(F)F)c(=O)n2Cc1ccccc1C#N	none (no result: Sfp inh, PLK1 PBD block)
Cc1noc(C)c1-c1ccc2ncnc(NCc3ccco3)c2c1	none (no result: BAZ2B inh, G9a block, HP1b chromo inh, PLK1 PBD block)
COC(=O)c1ccc(CSc2nc3c([nH]c4ccccc43)c(=O)n2-c2cccc(Cl)c2)o1	none (no result: Sfp inh, PLK1 PBD block)
CN(C)Cc1nc2ccccc2c(=O)n1Cc1nc(-c2cc3ccccc3o2)cs1	JMJD2A Tudor 50µM, BAZ2B inh inconclusive, G9a block inconclusive, Sfp inh inconclusive, PLK1 PBD block 19µM
CCC1(C)Cc2c(sc3nn[nH]c(=O)c23)CO1 (centres undefined)	G9a block 39.8µM, PLK1 PBD block 21.2µM
COc1cc(NC(=O)c2ccc3c(c2)OCO3)ccc1NC(=O)C(C)C	JMJD2A Tudor 79µM, HP1b chromo inh inconclusive, PLK1 PBD block 30µM
Cc1cc(N2CCOCC2)ccc1/C=C1\NC(=O)N(Cc2ccccc2)C1=O	G9a block 50µM
Cn1c(=O)oc2cc(S(=O)(=O)NC(Cc3ccccc3)C(=O)Nc3ccc(F)cc3)ccc21 (centres undefined)	none (no result: Sfp inh, PLK1 PBD block)
Cc1ccc(S(=O)(=O)N2CCOCC2)cc1NC(=O)COC(=O)c1ccc(Br)o1	none (no result: BAZ2B inh, G9a block, Sfp inh)
COc1ccc(NC(=O)CCNS(=O)(=O)c2ccc3c(c2)CCCC(=O)N3)cc1	none (no result: Sfp inh, PLK1 PBD block)
COc1cc(C(O)C(=O)O)ccc1O (centres undefined)	G9a block 11µM!
O=C(CSc1nnnn1-c1ccccc1)NC1CCCc2ccccc21 (centres undefined)	G9a block 35µM
Brc1ccc(C2Nc3cccc4cccc(c34)N2)cc1	JMJD2A Tudor inconclusive, HP1b chromo inh inconclusive (no result: BAZ2B inh, G9a block, Sfp inh)
COc1cc(C2C(C(C)=O)=C(O)C(=O)N2CCc2ccc(OC)c(OC)c2)ccc1O (centres undefined)	BAZ2B inh inconclusive
CCc1ccc(NC(=O)c2sc(-n3nc(C)c(Cc4ccc5c(c4)OCO5)c3C)nc2C)cc1	none (no result: Sfp inh, PLK1 PBD block)
COc1ccc(C(=O)N/N=C/c2cc(Br)ccc2O)cc1OC	HP1b chromo inh inconclusive (no result: G9a block)
COc1ccc(NC(=O)CSc2nc3ccc(Nc4nc(N5CCOCC5)nc(N5CCOCC5)n4)cc3s2)cc1	G9a block inconclusive
NC(=O)c1ccccc1NC(=O)CCCc1ccccc1	none
CCN(CC(=O)Nc1ccc(NC(C)=O)cc1)C(=O)c1cccnc1Sc1ccc(C)c(C)c1	G9a block 50µM (no result: Sfp inh)
O=C(c1cccc(S(=O)(=O)N2CCc3ccccc32)c1)N1CCOCC1	none (no result: BAZ2B inh, G9a block, Sfp inh)
COc1ccc(Br)cc1CNC(=O)Nc1cccs1	G9a block inconclusive, Sfp inh 50µM
Fc1ccc(CNc2ccccn2)cc1	none (no result: G9a block)
COc1ccc2cc(Br)ccc2c1CC(=O)N(C)C	G9a block inconclusive
Nc1ccc(C(=O)N(CCO)CCO)cc1	none
O=C(O)c1cccc(Nc2ccc([N+](=O)[O-])c3nonc23)c1	BAZ2B inh inconclusive, G9a block 71µM, HP1b chromo inh inconclusive
CCCc1cc(C(=O)N2CCCC(Nc3ccc(C)c(C)c3)C2)n(C)n1 (centres undefined)	G9a block 45µM
COc1ccc(-n2c(-c3ccc(C)cc3)n[nH]c2=S)cc1	JMJD2A Tudor 20µM, G9a block 3.98µM, Sfp inh 89.1µM
O=C(NCc1ccc(Cl)cc1)NCC(F)(F)F	HP1b chromo inh inconclusive, PLK1 PBD block 30µM
CCOC(=O)N1CCC(NC(=O)C2CCN(C(=O)c3cc4oc(C)cc4n3Cc3c(F)cccc3Cl)CC2)CC1	JMJD2A Tudor inconclusive, BAZ2B inh inconclusive, G9a block 35µM, Sfp inh 20µM
C#CCOCCOCCOCCNc1nc(N2CCN(C(=O)[C@H](CCCCN)n3cc([C@@H](N)CO)nn3)CC2)nc(N2CCN(C(=O)[C@H](Cc3cc4ccccc4[nH]3)n3cc([C@@H](N)CO)nn3)CC2)n1	BAZ2B inh 22µM, G9a block inconclusive (no result: JMJD2A Tudor, HP1b chromo inh, PLK1 PBD block)

Bioassay records as filed in PubChem BioAssay.
